# Data as given in PubChem BioAssay (NCATS).
# Several values for one entry are separate records, joined by “and”; a condition that tells them apart may be missing. Equal values may be shown once. Inconclusive results are not listed. Where a call stands in place of a potency, no number is given. A number with no mark means an inactive call. Activity calls are given as the source filed them. Unless noted, calls follow the shape of the dose curve; as a rule, active = well fitted curve in the direction sought with a large enough effect; inconclusive = small, poorly fitted or top-dose-only effect, or another doubt; inactive = no such curve, though single readings can be large; an effect the other way counts as inactive or inconclusive. Residues, ends and D or L forms follow the SMILES beside them. *: point of attachment. Cbz = O=C(OCc1ccccc1)*
# How the values were obtained:
# [1] = molecular target: Calcium and integrin-binding protein 1 (Homo sapiens) (UniProt Q99828); assay: Validation qHTS for Identification of Calcium Integrin Binding protein 1 (CIB1) Competitor (AID 1508618)
# Sequence of Calcium and integrin-binding protein 1 (Homo sapiens) (Q99828 whole entry, looked up): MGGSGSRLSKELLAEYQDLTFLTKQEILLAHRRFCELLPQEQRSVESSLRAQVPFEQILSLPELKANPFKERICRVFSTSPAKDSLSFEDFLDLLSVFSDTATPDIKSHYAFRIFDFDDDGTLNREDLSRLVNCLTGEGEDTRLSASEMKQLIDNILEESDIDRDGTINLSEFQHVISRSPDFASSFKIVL
# Method in brief: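 CIB1-GST (1 uM final) in 5 mM HEPES pH 7.4, 125 mM NaCl, 5 mM CaCl2, 0.01% Tween20 was preincubated 15 min at room temperature with compound (up to 114 uM), then FITC-alphaIIb peptide (100 nM) added for 15 min; fluorescence polarization read.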
# [2] = Primary qHTS for small molecule stabilizers of the endoplasmic reticulum resident proteome: Secreted ER Calcium Modulated Protein (SERCaMP) assay (AID 1508630)
# Method in brief: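 GLuc-SERCaMP-expressing SH-SY5Y cells, pretreated 16 h with compound, are challenged with thapsigargin to empty ER calcium stores; after 4 h, coelenterazine is added directly to the medium and luminescence is imaged.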
# Papain (Carica papaya) = Papain (Carica papaya) (UniProt P00784); assay: Primary qHTS assay for inhibitors of the protease papain (AID 1645873);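 also: papain turnover of Z-FR-AMC read as the AMC fluorescence gain over 10 min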; also: potency is read from the fitted curve at half-maximal effect
# Sequence of Papain (Carica papaya) (P00784 whole entry, looked up): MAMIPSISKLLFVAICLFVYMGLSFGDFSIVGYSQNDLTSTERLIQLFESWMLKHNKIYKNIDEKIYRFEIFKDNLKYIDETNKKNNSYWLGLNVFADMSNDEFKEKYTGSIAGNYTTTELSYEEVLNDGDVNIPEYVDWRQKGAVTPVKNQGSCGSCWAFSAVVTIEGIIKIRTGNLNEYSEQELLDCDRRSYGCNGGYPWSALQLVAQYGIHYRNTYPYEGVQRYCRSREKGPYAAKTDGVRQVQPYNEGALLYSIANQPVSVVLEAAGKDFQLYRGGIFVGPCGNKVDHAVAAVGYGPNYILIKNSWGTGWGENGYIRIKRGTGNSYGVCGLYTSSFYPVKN
# [3] = Counterscreen qHTS for small molecule stabilizers of the endoplasmic reticulum resident proteome: GLuc-NoTag assay (AID 1508627);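 also: SH-SY5Y cells given compound then 100 nM thapsigargin to empty ER calcium; series mostly up to about 76 µM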
# Method in brief: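 SH-SY5Y cells stably expressing constitutively secreted GLuc without SERCaMP tag, exposed to compound for 19 hr, then to 100 nM thapsigargin for 4 hr at 37C. Medium luciferase was read by coelenterazine luminescence without lysis.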
# [4] = Confirmatory qHTS for small molecule stabilizers of the endoplasmic reticulum resident proteome: Secreted ER Calcium Modulated Protein (SERCaMP) assay (AID 1508628); also: nearly all actives have a fitted effect of over 40% in size; also: potency is read from the fitted curve at half-maximal effect
# Method in brief: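 SH-SY5Y cells stably expressing GLuc-SERCaMP, treated 16 h with compound (primary 1.53, 7.67, 38.3 uM; confirmation 11 concentrations, up to 76.6 uM), then 100 nM thapsigargin for 4 h. Secreted Gaussia luciferase in medium read by coelenterazine luminescence.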
# [5] = Cell Viability qHTS for small molecule stabilizers of the endoplasmic reticulum resident proteome (AID 1508629); details: cell viability counter-screen, 100 nM thapsigargin for final 4 h;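 also: compound exposure about 46 h in total before the viability read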; also: potency is read from the fitted curve at half-maximal effect;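 as to max response: human SH-SY5Y neuroblastoma cells carrying the GLuc-SERCaMP reporter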
# [6] = Primary qHTS for inhibitors of nuclear receptor binding SET domain protein 2 (NSD2) in an isogenic RCH-ACV NSD2 p.E1099K mutant (9B) (AID 1645876); also: potency is read from the fitted curve at half-maximal effect; nearly all actives have a fitted effect of over 70% in size
# [7] = Primary qHTS for inhibitors of nuclear receptor binding SET domain protein 2 (NSD2) in an RCH-ACV wild type WT cells (2C) (AID 1645877); also: potency is read from the fitted curve at half-maximal effect; nearly all actives have a fitted effect of over 70% in size
# [8] = molecular target: Cytochrome P450 2C9 (Homo sapiens) (UniProt P11712); assay: Cytochrome P450 family 2 subfamily C member 9 (CYP2C9) small molecule antagonists: luciferase biochemical (cell-free) qHTS assay (AID 1645842; active = well fitted curve in the direction sought with a large enough effect in the repeat runs; an effect the other way counts as inactive or inconclusive; also: series mostly up to about 57 µM; nearly all actives have a fitted effect of over 55% in size)
# Sequence of Cytochrome P450 2C9 (Homo sapiens) (P11712 whole entry, looked up): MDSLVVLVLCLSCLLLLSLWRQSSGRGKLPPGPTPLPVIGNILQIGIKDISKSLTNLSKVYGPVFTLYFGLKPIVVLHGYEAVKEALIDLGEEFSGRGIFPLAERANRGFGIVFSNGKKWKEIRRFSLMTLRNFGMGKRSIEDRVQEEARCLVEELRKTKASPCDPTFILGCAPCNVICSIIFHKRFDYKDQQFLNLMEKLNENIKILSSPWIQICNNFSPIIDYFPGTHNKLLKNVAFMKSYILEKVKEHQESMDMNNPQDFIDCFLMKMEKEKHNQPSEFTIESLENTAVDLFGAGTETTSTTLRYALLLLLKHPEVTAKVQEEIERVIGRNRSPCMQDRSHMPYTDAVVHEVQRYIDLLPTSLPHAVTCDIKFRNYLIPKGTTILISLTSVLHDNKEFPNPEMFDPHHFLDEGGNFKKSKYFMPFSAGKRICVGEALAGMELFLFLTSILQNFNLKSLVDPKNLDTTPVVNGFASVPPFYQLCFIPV
# Method in brief: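 Luminescence, after 20 min with luciferin detection reagent, reflected CYP2C9 turnover during a 1 h NADPH-driven reaction at 37C. Enzyme-substrate mix contained 0.4% bovine serum albumin and was preincubated with compound 10 min at room temperature.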
smiles,measurement,setting,value
O=C1OC(=O)C2C3CCC(O3)C12 (configuration not stated),Potency,[1],inactive
same,Potency,[2],inactive
same,Potency,Papain (Carica papaya),inactive
COc1ccc(-c2cc3ncc(C)n3c(Nc3ncccc3C(N)=O)n2)cc1OC,Potency,[1],inactive
O=C(O)CCC(=O)N1CCCC1C(=O)O (configuration not stated),Potency,[1],inactive
same,Potency,[3],inactive
same,Potency,[4],inactive
same,Potency,Papain (Carica papaya),inactive
CC(C)[C@H](NC(=O)OCc1ccccc1)C(=O)N[C@H](C=O)Cc1ccccc1 (Cbz-Val-Phe-aldehyde),Potency,[1],inactive
same,Potency,[2],inactive
O=C(O)c1cc2cc(F)ccc2[nH]1,Potency,[1],inactive
same,Potency,[2],inactive
same,Potency,Papain (Carica papaya),inactive
O=c1[nH]c(=S)[nH]c(-c2ccccc2)c1Cc1c(O)ccc2ccccc12,Potency,[1],inactive
same,Potency,[2],inactive
CCCCCCCC/C=C\CCCCCCCC(=O)NCCc1ccc(O)c(O)c1,Potency,[1],inactive
same,Potency,[3],inactive
same,Potency,[4],5.01 µM (active)
same,Potency,[5],3.98 µM (active) and 7.08 µM (active)
same,Potency,Papain (Carica papaya),inactive
O=c1cc(O)cc(/C=C/c2ccc(O)c(O)c2)o1,Potency,[1],inactive
same,Potency,[4],20 µM (active)
NC(=Nc1ccccc1)NC(=O)c1nc(Cl)c(N)nc1N,Potency,[1],inactive
same,Potency,[3],inactive
same,Potency,[4],inactive
same,Potency,Papain (Carica papaya),25.1 µM (active)
Cc1ccc2c(c1)C(N1CCN(C)CC1)=Nc1cccnc1N2,Potency,[1],inactive
C[C@]12C=CC(=O)C=C1CC[C@@H]1C2=CC[C@]2(C)[C@@H](C(=O)CN3CCN(c4cc(N5CCCC5)nc(N5CCCC5)n4)CC3)CC[C@@H]12,Potency,[1],inactive
same,Potency,[3],inactive
CC1CCN(CC[C@H]2CCCN2S(=O)(=O)c2cccc(O)c2)CC1,Potency,[1],inactive
same,Potency,[2],inactive
same,Potency,Papain (Carica papaya),inactive
Nc1nc2c(cnn2CCc2ccccc2)c2nc(-c3ccco3)nn12,Potency,[1],inactive
same,Potency,[2],inactive
O=C(O)C1CCNCC1,Potency,[1],inactive
same,Potency,[2],inactive
same,Potency,Papain (Carica papaya),inactive
O=c1cc(-c2ccccc2F)[nH]c2cc3c(cc12)OCO3,Potency,[1],inactive
same,Potency,[2],inactive
N#CC(C#N)=C(N)/C(C#N)=C/c1ccc(O)cc1,Potency,[1],inactive
same,Potency,[2],inactive
N#Cc1cc([N+](=O)[O-])c2sc(C(N)=O)[n+]([O-])c2c1,Potency,[1],inactive
same,Potency,[3],inactive
same,Potency,[4],inactive
same,Potency,Papain (Carica papaya),inactive
same,Potency,[6],8.2 µM (active)
same,Potency,[7],10.3 µM (active)
CC(C)NC[C@H](O)COc1cccc2ccccc12,Potency,[1],inactive
same,Potency,[2],inactive
same,outcome,[8],inactive
same,Potency,Papain (Carica papaya),inactive
CN1C2CCC1CC(OC(c1ccccc1)c1ccccc1)C2 (configuration not stated),Potency,[1],inactive
same,Potency,[3],inactive
same,Potency,Papain (Carica papaya),inactive
CN1CCc2cc(Cl)c(O)cc2[C@@H](c2ccccc2)C1,Potency,[1],inactive
same,Potency,[4],inactive
same,Potency,[2],inactive
COc1ccc(CCN(C)CCc2ccc(OC)c(OC)c2)cc1OC,Potency,[1],inactive
same,Potency,[3],inactive
same,Potency,[4],inactive
same,max response,[5],1.86%
same,Potency,[2],inactive
same,Potency,Papain (Carica papaya),inactive
O=S(=O)(c1cccc2c(Cl)cccc12)N1CCCNCC1,Potency,[1],inactive
same,Potency,[3],inactive
same,Potency,[4],inactive
same,Potency,Papain (Carica papaya),inactive
